Measured values taken from PubChem BioAssay (NCI).
About 83,000 compounds went through this panel and 20% of them were active in at least one assay; those are over-represented in the sample as a whole.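 Assay: single dose, 48 h. Readout: percent growth (0 = no net growth; negative = cell death). Active: <10.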 A number with no mark means an inactive call. Calls of active or inactive are those of the source.

How the values were obtained:
Assay in all cases: NCI-60 one-dose screen, 48 h (100 = growth as untreated, 0 = no growth, -100 = all killed)
Conditions in all cases: 10 µM unless noted
[1] = test system: DU-145 prostate
[2] = test system: K-562 leukemia
[3] = test system: MALME-3M melanoma
[4] = test system: MDA-MB-231 breast
[5] = test system: RXF 393 renal
[6] = test system: SF-268 CNS
[7] = test system: SF-295 CNS
[8] = test system: SF-539 CNS
[9] = test system: UACC-257 melanoma
[10] = test system: M14 melanoma
[11] = test system: HCT-15 colon
[12] = test system: HT29 colon
[13] = test system: SNB-75 CNS
[14] = test system: SNB-19 CNS
[15] = test system: U251 CNS
[16] = test system: PC-3 prostate
[17] = test system: SK-MEL-5 melanoma
[18] = test system: UACC-62 melanoma
[19] = test system: LOX IMVI melanoma
[20] = test system: SK-MEL-28 melanoma

SMILES | growth [1] | growth [2] | growth [3] | growth [4] | growth [5] | growth [6] | growth [7] | growth [8] | growth [9] | growth [10] | growth [11] | growth [12] | growth [13] | growth [14] | growth [15] | growth [16] | growth [17] | growth [18] | growth [19] | growth [20]
CC(C)C1=C[C@@]23CC[C@H]4[C@](C)(COCCC#N)CCC[C@]4(C)[C@H]2C[C@@H]1[C@@H]1[C@H]3[C@@H](OCCC#N)CC[C@@H]1OCCC#N | 51.4% | 20.2% | 61.4% | 59.5% | 11.8% | 48.4% | 28.7% | 52.8% | 40.9% | 31.4% | 22.8% | 12.1% | 80.3% | 50.3% | 29.1% | 9.6% (active) | 39.1% | 45.3% | 40.1% | 48.7%
COc1ccc(/C=C(/C(=O)N2CCCC2)c2cc(OC)c(OC)c(OC)c2)cc1 | 17% | 12.5% | 50.1% | 58.5% | 5.92% (active) | 60.1% | 18.3% | 17.1% | 52.4% | 2.21% (active) | 39.6% | 11.6% | 32% | 46.8% | 25.1% | 26.3% | 15% | 44.1% | 54.2% | 73.9%
Cc1ccc2nc3nc4ccc[nH]c4cc3c2c1 | 108% | 111% | 101% | 70.3% | 99.6% | 94.1% | 113% | 83.5% | 119% | 110% | 60.4% | 76.8% | 72.3% | 97.3% | 92.5% | 87.5% | 71.7% | 94.3% | 97.9% | 116%
N#C/C(=C/c1ccc(O)c([N+](=O)[O-])c1)c1nc(-c2ccc([N+](=O)[O-])cc2)cs1 | 60.3% | 19.5% | 30.5% | 39.5% | 77.7% | 50.5% | 29.6% | 47.2% | 20.2% | 41.5% | 24.7% | 52.7% | 80.5% | 34.5% | 22.1% | 29.9% | 5.51% (active) | -17.2% (active) | 38.2% | 35.5%
CNCc1cccc2c1OCCOCCOCCN(CCN1CCOCC1)S(=O)(=O)c1ccc(cc1)-c1cnc(N)c(n1)C(=O)N2 | 45.7% | 12.6% | 93.8% | 94.1% | 14.8% | 68% | 68.1% | 24.1% | 98.7% | 26.4% | 74.8% | 24.5% | 16.7% | 76.3% | 53.8% | 50.1% | 76.6% | 73% | 28.4% | 76.3%
O=C1NC(SCc2ccc(F)cc2)=N/C1=C/c1cccc(OCc2ccc(Cl)cc2)c1 | 80.6% | 58.5% | 88.1% | 18.3% | 55% | 74.3% | -33.6% (active) | 14.1% | 95.8% | 63.9% | 72.1% | 68.1% | 50.7% | 33.4% | -41.2% (active) | 77.5% | 83% | 72% | 24.7% | 91.2%
CN(C)[C@@H]1C(=O)C(C(N)=O)=C(O)[C@@]2(O)C(=O)C3=C(O)c4c(O)cc(CN5CCc6ccccc6C5)c(Cl)c4C[C@H]3C[C@@H]12 | -92.2% (active) | -73.6% (active) | -52.5% (active) | -74.4% (active) | -82.2% (active) | -74.9% (active) | -88.9% (active) | -84.6% (active) | -62% (active) | -71.2% (active) | -75.1% (active) | -84.6% (active) | -79.1% (active) | -82.2% (active) | -95.7% (active) | -85.5% (active) | -94.2% (active) | -89.5% (active) | -87.2% (active) | -86.6% (active)
NC(=O)CN1C(=O)c2ccccc2C1=O | 101% | 96% | 97.5% | 101% | 114% | 97.3% | 95.3% | 106% | 106% | 102% | 100% | 102% | 86.4% | 98.4% | 103% | 99.5% | 99.2% | 95.7% | 103% | 106%
COC(=O)/C=C1\SC(=Nc2ccc(C(F)(F)F)cc2)N(CCc2c[nH]c3ccccc23)C1=O | -65.4% (active) | -0.591% (active) | -89.6% (active) | -63.7% (active) | -70.2% (active) | -3.91% (active) | -81.4% (active) | -91.2% (active) | -50.3% (active) | -45.6% (active) | -71.4% (active) | -34.1% (active) | 59.2% | -51.7% (active) | -87.8% (active) | -61.1% (active) | -88.8% (active) | -62.5% (active) | -97% (active) | -58.9% (active)
COc1ccc(-c2nc(C#N)c(NCC(c3ccc(Cl)cc3)N3CCCCC3)o2)cc1 (stereo not given) | 94% | 76.7% | 91.4% | 102% | 71.8% | 89.7% | 96.1% | 101% | 109% | 92.7% | 69.4% | 85.6% | 91% | 113% | 96% | 75.3% | 93.2% | 90.4% | 93.8% | 94.3%
O=C1NN(c2ccccc2)C(c2ccc3c(c2)OCO3)N2CCC[C@@H]12 (stereo not given in full) | 101% | 93.8% | 94.9% | 105% | 117% | 94% | 103% | 111% | 99.2% | 96.6% | 102% | 85.8% | 93.6% | 103% | 95.1% | 90.7% | 106% | 92% | 91.9% | 111%
C=C1C(=O)O[C@H]2[C@H]1CC/C(COC(=O)CCCCCCCC(=O)OC/C1=C/CC[C@@]3(C)O[C@H]3[C@H]3OC(=O)C(=C)[C@@H]3CC1)=C\CC[C@@]1(C)O[C@@H]21 | 27.8% | 3.32% (active) | -19.7% (active) | -10.3% (active) | -70.6% (active) | 30.9% | 86.7% | -1.74% (active) | 58.2% | 8.2% (active) | -4.93% (active) | -8.08% (active) | 68% | 55% | 32.3% | 15.2% | 17.5% | -10.2% (active) | -51.9% (active) | 20.7%
CCOC(=O)c1sc(/N=C2\NC(=O)/C(=C/c3ccc(N4CCN(C)CC4)cc3)S2)nc1C | 97.3% | 95.2% | 99.7% | 112% | 112% | 97.3% | 102% | 100% | 110% | 108% | 95.9% | 86.9% | 101% | 104% | 106% | 102% | 98% | 113% | 65.7% | 113%
OCCNc1nc(NCCO)nc(Nc2ccc(C3=NN(c4cc(Cl)cc(Cl)c4)C(c4ccc(C(F)(F)F)cc4)C3)cc2)n1 (stereo not given) | 22.2% | 10.7% | 29.4% | 42.3% | -27.2% (active) | 41.7% | -15.5% (active) | 24.3% | 59.4% | 36.1% | 17.5% | 10.5% | -1.68% (active) | 44.4% | 19.3% | 19.2% | 52.7% | 47.1% | -48.5% (active) | 44.8%
COC(=O)c1ccc(NC(=O)CSc2nc(-c3ccc(F)cc3)nc3ccccc23)cc1 | 88.7% | 81.2% | 60.9% | 58.3% | 109% | 75.8% | 86.2% | 96.9% | 102% | 70.2% | 89.3% | 91.3% | 79.4% | 80.2% | 63.1% | 75.6% | 74.3% | 93.4% | 64.8% | 94.7%
